# According to article PMC7862700, “An all-to-all approach to the identification of sequence-specific readers for epigenetic DNA modifications on cytosine”:
# Experiments:
# Experiment in all cases: DAPPL (digital affinity profiling via proximity ligation, sequencing); 10 mM Tris-HCl pH 7.5, 50 mM NaCl, 1 mM DTT, 4% glycerol, room temperature, 30 min; GST-TFs on glutathione beads, 16-mer random dsDNA library, 0.1% formaldehyde crosslink after washing; high values mean tight binding
# [1] = biological target: T1, FLI1 (Homo sapiens, UniProt Q01543 1-452); details: protein: recombinant; tags: N-terminal GST; dsDNA, one strand shown
# T1 sequence: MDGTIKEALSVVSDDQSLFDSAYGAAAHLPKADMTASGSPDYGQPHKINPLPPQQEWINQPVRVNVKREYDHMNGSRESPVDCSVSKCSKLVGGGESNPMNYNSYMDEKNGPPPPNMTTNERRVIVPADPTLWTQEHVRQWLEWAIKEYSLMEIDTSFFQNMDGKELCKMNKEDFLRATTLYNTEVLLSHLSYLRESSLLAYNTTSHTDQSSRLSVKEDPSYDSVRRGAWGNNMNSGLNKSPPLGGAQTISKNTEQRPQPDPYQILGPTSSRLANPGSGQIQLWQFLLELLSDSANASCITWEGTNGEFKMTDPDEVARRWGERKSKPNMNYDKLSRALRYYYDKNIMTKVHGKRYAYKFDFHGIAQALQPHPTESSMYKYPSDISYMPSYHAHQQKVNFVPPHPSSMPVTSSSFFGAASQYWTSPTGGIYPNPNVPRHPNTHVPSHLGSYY
# How it was run: (§1)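 Binding signal is each hexamer's read frequency for a factor divided by its frequency in the tag-only sample. The factors were GST-fused human transcription factors from yeast, captured on glutathione beads, DNA-barcoded and pooled with that sample. Pools were incubated with 200 nmole of a random double-stranded 16-mer DNA library in Tris/NaCl/DTT/glycerol buffer at room temperature for 30 min, then washed, crosslinked with 0.1% formaldehyde, proximity-ligated with BsaI/T4 ligase (1 h, 37 °C), PCR-amplified and sequenced on an Illumina NextSeq500.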
# [2] = biological target: T2, ELK1 (Homo sapiens, UniProt P19419 1-428); details: protein: recombinant; tags: N-terminal GST; dsDNA, one strand shown
# T2 sequence: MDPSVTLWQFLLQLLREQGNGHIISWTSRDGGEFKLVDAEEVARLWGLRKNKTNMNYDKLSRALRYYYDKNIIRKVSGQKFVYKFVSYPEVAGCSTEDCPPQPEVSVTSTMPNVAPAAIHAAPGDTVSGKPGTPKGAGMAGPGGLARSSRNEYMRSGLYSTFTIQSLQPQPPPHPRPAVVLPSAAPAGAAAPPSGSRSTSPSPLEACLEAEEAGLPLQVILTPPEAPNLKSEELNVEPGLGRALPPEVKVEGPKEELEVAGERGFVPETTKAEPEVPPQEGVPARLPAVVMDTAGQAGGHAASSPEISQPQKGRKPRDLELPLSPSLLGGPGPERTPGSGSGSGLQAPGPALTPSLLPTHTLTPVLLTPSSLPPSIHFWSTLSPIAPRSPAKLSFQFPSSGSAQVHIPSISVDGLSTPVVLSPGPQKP
# How it was run: as §1
# [3] = biological target: T3, GABPA (Homo sapiens, UniProt Q06546 1-454); details: protein: recombinant; tags: N-terminal GST; dsDNA, one strand shown
# T3 sequence: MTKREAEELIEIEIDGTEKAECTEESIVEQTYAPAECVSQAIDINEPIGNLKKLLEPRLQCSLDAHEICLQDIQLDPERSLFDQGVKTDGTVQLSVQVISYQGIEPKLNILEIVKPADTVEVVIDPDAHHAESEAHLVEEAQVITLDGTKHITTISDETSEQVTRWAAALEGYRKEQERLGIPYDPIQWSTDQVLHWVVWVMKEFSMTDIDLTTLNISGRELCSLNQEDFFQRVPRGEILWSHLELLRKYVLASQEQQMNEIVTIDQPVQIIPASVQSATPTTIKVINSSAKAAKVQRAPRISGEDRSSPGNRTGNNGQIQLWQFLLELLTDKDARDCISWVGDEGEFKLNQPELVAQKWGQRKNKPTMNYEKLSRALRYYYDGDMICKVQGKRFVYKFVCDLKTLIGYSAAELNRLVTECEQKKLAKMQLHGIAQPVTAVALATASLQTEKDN
# How it was run: as §1
# [4] = biological target: T4, ERG (Homo sapiens, UniProt P11308 1-479); details: protein: recombinant; tags: N-terminal GST; dsDNA, one strand shown
# T4 sequence: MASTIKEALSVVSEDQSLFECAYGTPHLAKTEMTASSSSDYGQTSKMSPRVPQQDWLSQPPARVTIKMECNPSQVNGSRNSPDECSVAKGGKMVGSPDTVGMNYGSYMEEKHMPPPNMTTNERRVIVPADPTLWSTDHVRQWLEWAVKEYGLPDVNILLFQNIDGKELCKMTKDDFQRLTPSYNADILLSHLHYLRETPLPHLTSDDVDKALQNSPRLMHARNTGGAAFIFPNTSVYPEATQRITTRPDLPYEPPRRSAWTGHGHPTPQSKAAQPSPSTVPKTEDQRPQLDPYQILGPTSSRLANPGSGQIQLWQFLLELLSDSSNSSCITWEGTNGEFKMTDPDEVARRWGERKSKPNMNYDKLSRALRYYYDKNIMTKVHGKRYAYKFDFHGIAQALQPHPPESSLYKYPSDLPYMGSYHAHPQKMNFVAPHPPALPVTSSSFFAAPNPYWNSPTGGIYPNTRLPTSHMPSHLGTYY
# How it was run: as §1
# [5] = biological target: ELF1 (Homo sapiens, UniProt P32519 1-619); details: protein: recombinant; tags: N-terminal GST; dsDNA, one strand shown
# ELF1, sequence (P32519 whole entry): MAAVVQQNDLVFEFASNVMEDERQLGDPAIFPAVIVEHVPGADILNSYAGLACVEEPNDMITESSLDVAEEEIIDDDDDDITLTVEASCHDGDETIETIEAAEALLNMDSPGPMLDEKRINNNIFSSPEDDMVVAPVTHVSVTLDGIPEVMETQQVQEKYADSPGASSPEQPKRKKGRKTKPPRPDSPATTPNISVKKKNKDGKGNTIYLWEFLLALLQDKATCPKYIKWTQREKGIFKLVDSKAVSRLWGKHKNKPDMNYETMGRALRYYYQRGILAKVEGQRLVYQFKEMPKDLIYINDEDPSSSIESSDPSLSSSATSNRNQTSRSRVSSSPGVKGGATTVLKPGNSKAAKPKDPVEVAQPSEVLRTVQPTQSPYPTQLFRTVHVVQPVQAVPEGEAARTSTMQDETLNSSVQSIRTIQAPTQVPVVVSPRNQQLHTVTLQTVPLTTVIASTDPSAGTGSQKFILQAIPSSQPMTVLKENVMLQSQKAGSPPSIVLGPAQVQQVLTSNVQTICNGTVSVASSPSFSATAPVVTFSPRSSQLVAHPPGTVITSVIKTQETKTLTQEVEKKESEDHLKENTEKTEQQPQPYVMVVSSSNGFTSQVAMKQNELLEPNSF
# How it was run: as §1
# [6] = biological target: T5, EHF (Homo sapiens, UniProt Q9NZC4 1-300); details: protein: recombinant; tags: N-terminal GST; dsDNA, one strand shown
# T5 sequence: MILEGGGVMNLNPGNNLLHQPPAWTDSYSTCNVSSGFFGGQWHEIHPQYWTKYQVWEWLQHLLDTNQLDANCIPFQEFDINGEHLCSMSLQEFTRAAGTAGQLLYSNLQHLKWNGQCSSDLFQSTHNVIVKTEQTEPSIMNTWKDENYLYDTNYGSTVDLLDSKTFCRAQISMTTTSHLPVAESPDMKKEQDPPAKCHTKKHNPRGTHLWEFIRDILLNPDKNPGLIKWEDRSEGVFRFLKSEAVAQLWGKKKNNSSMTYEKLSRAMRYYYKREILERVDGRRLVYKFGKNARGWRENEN
# How it was run: as §1
# [7] = biological target: SPI1 (Homo sapiens, UniProt P17947 1-270); details: protein: recombinant; tags: N-terminal GST; dsDNA, one strand shown
# How it was run: as §1
# [8] = biological target: SPIB (Homo sapiens, UniProt Q01892 1-262); details: protein: recombinant; tags: N-terminal GST; dsDNA, one strand shown
# SPIB, sequence (Q01892 whole entry): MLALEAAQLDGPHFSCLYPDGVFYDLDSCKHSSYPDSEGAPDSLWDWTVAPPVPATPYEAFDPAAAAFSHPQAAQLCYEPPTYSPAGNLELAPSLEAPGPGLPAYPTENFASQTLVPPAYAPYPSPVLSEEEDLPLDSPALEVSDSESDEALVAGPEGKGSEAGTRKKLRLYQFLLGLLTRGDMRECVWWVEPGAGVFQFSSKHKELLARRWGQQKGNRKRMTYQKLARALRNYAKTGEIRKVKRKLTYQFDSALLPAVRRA
# How it was run: as §1
# [9] = biological target: T6, ELK3 (Homo sapiens, UniProt P41970 1-407); details: protein: recombinant; tags: N-terminal GST; dsDNA, one strand shown
# T6 sequence: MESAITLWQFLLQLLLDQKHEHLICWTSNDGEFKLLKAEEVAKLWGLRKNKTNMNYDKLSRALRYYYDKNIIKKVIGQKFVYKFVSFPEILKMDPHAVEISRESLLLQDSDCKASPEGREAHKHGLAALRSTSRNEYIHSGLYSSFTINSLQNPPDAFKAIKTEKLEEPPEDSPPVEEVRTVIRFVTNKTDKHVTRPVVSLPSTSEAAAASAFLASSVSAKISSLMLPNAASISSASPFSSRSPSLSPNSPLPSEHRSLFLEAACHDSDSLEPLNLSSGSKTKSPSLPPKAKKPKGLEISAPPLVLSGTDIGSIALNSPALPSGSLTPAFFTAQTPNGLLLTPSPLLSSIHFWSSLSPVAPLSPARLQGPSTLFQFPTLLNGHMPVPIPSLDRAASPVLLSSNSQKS
# How it was run: as §1
# [10] = biological target: T7, FEV (Homo sapiens, UniProt Q99581 1-238); details: protein: recombinant; tags: N-terminal GST; dsDNA, one strand shown
# T7 sequence: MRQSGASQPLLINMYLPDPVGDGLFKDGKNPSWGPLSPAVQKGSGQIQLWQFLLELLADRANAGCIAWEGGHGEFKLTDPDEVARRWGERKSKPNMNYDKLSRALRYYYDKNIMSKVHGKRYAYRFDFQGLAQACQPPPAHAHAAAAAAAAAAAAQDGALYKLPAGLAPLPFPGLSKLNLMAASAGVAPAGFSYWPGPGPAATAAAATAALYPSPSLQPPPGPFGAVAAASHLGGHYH
# How it was run: as §1
# [11] = biological target: ETV5 (Homo sapiens, UniProt P41161 1-510); details: protein: recombinant; tags: N-terminal GST; dsDNA, one strand shown
# ETV5, sequence (P41161 whole entry): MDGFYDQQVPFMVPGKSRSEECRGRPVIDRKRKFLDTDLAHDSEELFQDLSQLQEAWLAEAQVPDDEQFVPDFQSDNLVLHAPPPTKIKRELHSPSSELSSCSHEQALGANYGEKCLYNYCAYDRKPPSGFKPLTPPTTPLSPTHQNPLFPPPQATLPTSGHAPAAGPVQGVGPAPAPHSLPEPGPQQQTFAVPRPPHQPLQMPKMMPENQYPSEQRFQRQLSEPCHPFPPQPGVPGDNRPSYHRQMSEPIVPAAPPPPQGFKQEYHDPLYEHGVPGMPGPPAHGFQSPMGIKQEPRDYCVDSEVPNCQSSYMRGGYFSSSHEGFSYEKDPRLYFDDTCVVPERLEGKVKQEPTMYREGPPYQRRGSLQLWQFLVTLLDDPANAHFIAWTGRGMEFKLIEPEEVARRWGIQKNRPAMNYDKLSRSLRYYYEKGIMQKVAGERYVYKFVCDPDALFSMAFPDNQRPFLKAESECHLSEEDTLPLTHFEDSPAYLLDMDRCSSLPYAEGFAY
# How it was run: as §1
# [12] = biological target: HSF1 (Homo sapiens, UniProt Q00613 1-529); details: protein: recombinant; tags: N-terminal GST; chain copies: 3; dsDNA, one strand shown
# HSF1, sequence (Q00613 whole entry): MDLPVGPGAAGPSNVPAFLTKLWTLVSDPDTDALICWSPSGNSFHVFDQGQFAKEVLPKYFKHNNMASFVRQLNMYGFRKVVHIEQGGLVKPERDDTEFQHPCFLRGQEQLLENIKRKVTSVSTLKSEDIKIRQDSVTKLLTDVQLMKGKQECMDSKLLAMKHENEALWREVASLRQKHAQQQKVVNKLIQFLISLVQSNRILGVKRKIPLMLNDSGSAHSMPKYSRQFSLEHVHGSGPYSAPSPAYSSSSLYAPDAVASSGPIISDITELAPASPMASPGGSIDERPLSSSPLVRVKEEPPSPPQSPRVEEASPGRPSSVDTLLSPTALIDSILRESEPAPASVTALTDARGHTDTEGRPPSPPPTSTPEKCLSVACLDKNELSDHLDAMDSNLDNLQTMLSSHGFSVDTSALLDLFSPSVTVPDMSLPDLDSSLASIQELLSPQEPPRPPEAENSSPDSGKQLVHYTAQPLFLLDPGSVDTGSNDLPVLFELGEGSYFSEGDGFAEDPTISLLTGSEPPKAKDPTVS
# How it was run: as §1
# [13] = biological target: T8, SPIC (Homo sapiens, UniProt Q8N5J4 1-248); details: protein: recombinant; tags: N-terminal GST; dsDNA, one strand shown
# T8 sequence: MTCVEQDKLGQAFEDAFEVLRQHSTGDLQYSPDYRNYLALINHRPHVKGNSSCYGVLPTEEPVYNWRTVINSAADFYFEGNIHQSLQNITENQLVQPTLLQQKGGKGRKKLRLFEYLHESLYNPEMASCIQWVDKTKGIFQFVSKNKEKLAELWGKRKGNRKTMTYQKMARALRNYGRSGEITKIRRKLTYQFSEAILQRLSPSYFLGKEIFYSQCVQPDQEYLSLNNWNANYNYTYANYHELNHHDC
# How it was run: as §1
# [14] = biological target: ELF4 (Homo sapiens, UniProt Q99607 1-663); details: protein: recombinant; tags: N-terminal GST; dsDNA, one strand shown
# ELF4, sequence (Q99607 whole entry): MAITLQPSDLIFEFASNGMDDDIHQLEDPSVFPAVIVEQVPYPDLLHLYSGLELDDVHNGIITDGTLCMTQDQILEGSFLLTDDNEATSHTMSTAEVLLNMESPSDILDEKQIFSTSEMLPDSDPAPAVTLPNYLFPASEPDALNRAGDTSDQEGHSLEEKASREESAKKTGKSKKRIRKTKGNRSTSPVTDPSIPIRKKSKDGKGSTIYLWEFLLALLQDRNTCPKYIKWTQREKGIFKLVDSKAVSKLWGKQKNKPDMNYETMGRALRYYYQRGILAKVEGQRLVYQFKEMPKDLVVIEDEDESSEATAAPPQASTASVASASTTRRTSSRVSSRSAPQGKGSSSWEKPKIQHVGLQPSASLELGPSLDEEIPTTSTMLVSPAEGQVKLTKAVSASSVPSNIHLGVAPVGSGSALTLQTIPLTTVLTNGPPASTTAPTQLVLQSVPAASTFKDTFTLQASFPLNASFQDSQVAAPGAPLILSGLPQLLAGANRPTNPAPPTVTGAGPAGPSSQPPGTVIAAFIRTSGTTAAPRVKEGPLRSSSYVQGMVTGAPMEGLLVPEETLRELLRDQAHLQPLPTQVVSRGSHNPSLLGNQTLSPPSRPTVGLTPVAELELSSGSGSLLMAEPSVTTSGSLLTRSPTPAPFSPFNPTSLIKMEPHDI
# How it was run: as §1
# [15] = biological target: T9, ELK4 (Homo sapiens, UniProt P28324-2 1-405); details: protein: recombinant; tags: N-terminal GST; dsDNA, one strand shown
# T9 sequence: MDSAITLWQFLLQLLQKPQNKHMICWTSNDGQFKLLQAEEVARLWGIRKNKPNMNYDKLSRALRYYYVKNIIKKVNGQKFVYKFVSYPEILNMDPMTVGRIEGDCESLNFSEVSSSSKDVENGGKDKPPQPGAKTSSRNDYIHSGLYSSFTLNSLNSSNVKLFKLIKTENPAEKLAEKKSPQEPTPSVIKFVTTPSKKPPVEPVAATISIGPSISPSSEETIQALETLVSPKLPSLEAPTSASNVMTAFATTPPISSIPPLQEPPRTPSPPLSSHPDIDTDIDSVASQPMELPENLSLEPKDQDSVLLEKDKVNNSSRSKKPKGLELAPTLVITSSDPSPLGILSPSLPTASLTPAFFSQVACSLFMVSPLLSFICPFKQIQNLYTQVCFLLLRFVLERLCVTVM
# How it was run: as §1
# [16] = biological target: T10, ETV2 (Homo sapiens, UniProt O00321 1-342); details: protein: recombinant; tags: N-terminal GST; dsDNA, one strand shown
# T10 sequence: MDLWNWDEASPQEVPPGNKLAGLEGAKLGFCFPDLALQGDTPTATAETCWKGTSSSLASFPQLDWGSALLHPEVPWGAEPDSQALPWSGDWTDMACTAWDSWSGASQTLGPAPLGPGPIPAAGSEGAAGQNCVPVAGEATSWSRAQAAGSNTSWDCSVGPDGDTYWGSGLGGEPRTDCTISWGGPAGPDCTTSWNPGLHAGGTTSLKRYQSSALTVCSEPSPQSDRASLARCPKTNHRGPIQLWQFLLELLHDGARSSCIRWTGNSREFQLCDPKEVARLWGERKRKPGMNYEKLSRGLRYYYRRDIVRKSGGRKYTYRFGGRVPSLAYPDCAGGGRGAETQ
# How it was run: as §1
# [17] = biological target: T11, ELF3 (Homo sapiens, UniProt P78545 1-371); details: protein: recombinant; tags: N-terminal GST; dsDNA, one strand shown
# T11 sequence: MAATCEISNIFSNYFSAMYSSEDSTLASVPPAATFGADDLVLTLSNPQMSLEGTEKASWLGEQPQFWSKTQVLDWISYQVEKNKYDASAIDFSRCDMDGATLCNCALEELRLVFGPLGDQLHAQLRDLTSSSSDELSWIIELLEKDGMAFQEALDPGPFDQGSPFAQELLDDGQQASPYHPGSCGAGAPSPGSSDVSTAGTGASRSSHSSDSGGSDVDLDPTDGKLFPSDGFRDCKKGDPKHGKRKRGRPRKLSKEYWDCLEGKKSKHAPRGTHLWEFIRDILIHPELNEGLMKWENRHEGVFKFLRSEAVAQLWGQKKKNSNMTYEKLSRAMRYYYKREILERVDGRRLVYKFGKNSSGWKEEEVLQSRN
# How it was run: as §1
# [18] = biological target: CRX (Homo sapiens, UniProt O43186 1-299); details: protein: recombinant; tags: N-terminal GST; dsDNA, one strand shown
# CRX, sequence (O43186 whole entry): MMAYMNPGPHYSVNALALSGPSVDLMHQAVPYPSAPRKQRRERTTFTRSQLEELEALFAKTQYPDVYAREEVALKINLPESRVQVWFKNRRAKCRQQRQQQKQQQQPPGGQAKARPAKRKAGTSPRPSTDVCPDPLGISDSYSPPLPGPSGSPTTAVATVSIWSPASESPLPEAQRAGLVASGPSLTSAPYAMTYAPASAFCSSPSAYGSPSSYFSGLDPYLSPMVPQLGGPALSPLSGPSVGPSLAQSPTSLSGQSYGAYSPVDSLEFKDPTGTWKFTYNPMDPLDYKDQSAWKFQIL
# How it was run: as §1
# [19] = biological target: ETV1 (Homo sapiens, UniProt P50549 1-477); details: protein: recombinant; tags: N-terminal GST; dsDNA, one strand shown
# ETV1, sequence (P50549 whole entry): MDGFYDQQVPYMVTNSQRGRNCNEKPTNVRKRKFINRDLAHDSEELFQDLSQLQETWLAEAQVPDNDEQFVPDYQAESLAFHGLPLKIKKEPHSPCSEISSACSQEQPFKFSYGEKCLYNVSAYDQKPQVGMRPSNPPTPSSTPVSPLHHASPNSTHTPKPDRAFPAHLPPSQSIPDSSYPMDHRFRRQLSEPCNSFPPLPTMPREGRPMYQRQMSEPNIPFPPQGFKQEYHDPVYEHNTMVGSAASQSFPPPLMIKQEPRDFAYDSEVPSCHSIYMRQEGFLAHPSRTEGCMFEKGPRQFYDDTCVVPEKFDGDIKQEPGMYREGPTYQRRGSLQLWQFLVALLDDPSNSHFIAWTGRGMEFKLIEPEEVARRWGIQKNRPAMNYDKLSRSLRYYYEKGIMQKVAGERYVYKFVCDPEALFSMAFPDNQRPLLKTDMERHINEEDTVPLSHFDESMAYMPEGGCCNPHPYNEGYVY
# How it was run: as §1
sequence,measurement,setting,value
CCGATC,binding signal,[1],"1.38 fold enrichment (6-mer frequency, TF over GST control)"
same,binding signal,[2],"1.25 fold enrichment (6-mer frequency, TF over GST control)"
same,binding signal,[3],"1.21 fold enrichment (6-mer frequency, TF over GST control)"
same,binding signal,[4],"1.24 fold enrichment (6-mer frequency, TF over GST control)"
same,binding signal,[5],"1.28 fold enrichment (6-mer frequency, TF over GST control)"
same,binding signal,[6],"1.24 fold enrichment (6-mer frequency, TF over GST control)"
same,binding signal,[7],"1.18 fold enrichment (6-mer frequency, TF over GST control)"
same,binding signal,[8],"1.17 fold enrichment (6-mer frequency, TF over GST control)"
same,binding signal,[9],"1.17 fold enrichment (6-mer frequency, TF over GST control)"
same,binding signal,[10],"1.24 fold enrichment (6-mer frequency, TF over GST control)"
same,binding signal,[11],"1.25 fold enrichment (6-mer frequency, TF over GST control)"
same,binding signal,[12],"1.23 fold enrichment (6-mer frequency, TF over GST control)"
same,binding signal,[13],"1.27 fold enrichment (6-mer frequency, TF over GST control)"
same,binding signal,[14],"1.2 fold enrichment (6-mer frequency, TF over GST control)"
same,binding signal,[15],"1.13 fold enrichment (6-mer frequency, TF over GST control)"
same,binding signal,[16],"1.19 fold enrichment (6-mer frequency, TF over GST control)"
same,binding signal,[17],"1.4 fold enrichment (6-mer frequency, TF over GST control)"
same,binding signal,[18],"1.36 fold enrichment (6-mer frequency, TF over GST control)"
same,binding signal,[19],"1.12 fold enrichment (6-mer frequency, TF over GST control)"
